Only some compounds are listed: those with a hit (about 9.4% of all), similar ones and a draw of the others.
Pf growth 48h: Primary qHTS for delayed death inhibitors of the malarial parasite plastid, 48 hour incubation. P. falciparum luciferase growth in erythrocytes, 48 h. Potency, µM (doses to about 28.7 µM), without a hit: at the highest dose activity change, negative = inhibition, hits mostly inhibitors. 5.9% of 310,000 active; also: % is scaled to controls: 0 for no effect and ±100 for the full control effect
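Erythrocytes infected with P. falciparum carrying an integrated firefly luciferase reporter (2% hematocrit, 0.1% parasitemia final) were exposed to compounds in RPMI 1640 with 0.5% Albumax at 37 C, 5% CO2. Growth inhibition was scored as reduced luminescence.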
SARS PLpro yeast: qHTS of Yeast-based Assay for SARS-CoV PLP; S. cerevisiae expressing SARS-CoV PLpro, growth rescue; Potency, µM (top dose mostly 32.9 µM), without a hit: top-dose activity, positive = growth rescue, most hits filed as activators; AID 485353, 2010; 0.19% of 330,000 active; calls by dose curve; also: 0% is about no effect; nearly all actives have a fitted effect of over 55% in size
Pf growth 96h: Primary qHTS for delayed death inhibitors of the malarial parasite plastid, 96 hour incubation | P. falciparum luciferase reporter growth, 96 h | Potency, µM (highest dose often 28.7 µM), inactives show at the highest dose activity change, negative = inhibition, usual class: inhibitors | 6.9% of 320,000 active; also: % is scaled to controls: 0 for no effect and ±100 for the full control effect
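Compounds incubated with erythrocytes infected by luciferase-expressing P. falciparum (2% hematocrit, 0.05% parasitemia final) for 96 hours, 37 C in 5% CO2. Growth inhibition scored as decreased luciferase luminescence.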
AMA1 RON2 block: qHTS for Inhibitors of AMA1-RON; Towards Development of Antimalarial Drug Lead: Primary Screen; Plasmodium falciparum AMA1 (3D7) - RON2 peptide interaction; AlphaScreen AMA1-biotinylated RON2 peptide binding; Potency, µM (series often up to 58.2 µM), for the others: at the highest dose activity change, negative = inhibition, most hits filed as inhibitors; 0.2% of 360,000 active;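 also: 0% = vehicle wells and -100% = peptide control; nearly all actives have a fitted effect of over 45% in size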
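AMA1 (3D7) with his tag at 25 nM final met compounds first, then biotinylated RON2 peptide at 25 nM; detection used donor plus acceptor beads, 10 µg/mL apiece, read by AlphaScreen after 30 min at room temperature.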
* = called active by the depositor; ? = inconclusive; . = not tested or not shown. Unless noted, calls follow the shape of the dose curve; as a rule, active = well fitted curve in the direction sought with a large enough effect; inconclusive = small, poorly fitted or top-dose-only effect, or another doubt; inactive = no such curve, though single readings can be large; an effect the other way counts as inactive or inconclusive. Potency is read from the fitted curve at half-maximal effect.

SMILES | Pf growth 48h | SARS PLpro yeast | Pf growth 96h | AMA1 RON2 block
CCCCC(=O)N1CCN(c2nc3ccc(F)cc3s2)CC1 | 167% | 0% | -18% | 5%
CCOc1ccc(CCNC(=O)c2cccc(NC3=NC4CS(=O)(=O)CC4S3)c2)cc1OCC (centres undefined) | -22% | 1% | ? | 10%
CCOc1ccc(OCCOCCN2CCc3ccccc3C2)cc1 | 31% | 4% | 63% | -24%
CC(=O)c1ccc(NC(=O)c2cnn3ccccc23)cc1 | . | -2% | 10µM* | -1%
O=C(CSc1nc2ccccc2s1)Nc1ncccn1 | 40% | 6% | 137% | -13%
OC[C@@H]1CN(Cc2ccc(Cl)cc2)C[C@H](n2cnc3c(NCc4ccco4)ncnc32)O1 | . | . | . | -2%
O=S(=O)(Nc1ccc(O)c2ccccc12)c1ccc(Br)cc1 | 4.7µM* | -9% | ? | .
Cc1ccccc1N(CC(=O)NCCSc1ccccn1)S(=O)(=O)c1ccccc1 | ? | 1% | 10µM* | -9%
CC(C)c1nc2oc3c(NCC4CCCO4)ncnc3c2c2c1CCC2 (centres undefined) | 1.9µM* | -4% | 2.9µM* | -4%
O=C(COC(=O)C1CC2C=CC1C2)NCCc1ccccc1 (centres undefined) | 22% | 0% | -9% | -14%
CC1CCC(NC(=O)C2CCC(CNS(=O)(=O)c3cccc4cccnc34)CC2)CC1 (centres undefined) | -9% | 19% | 12µM* | -9%
COc1cccc(CNC(=O)C(Cc2ccccc2)n2cccc2)c1 (centres undefined) | 63% | -2% | ? | 2%
CCOC(=O)C1(CCCc2ccccc2)CCN(C(=O)CN2CCOC2=O)CC1 | 11% | -1% | 15µM* | 3%
CC(=O)Nc1ccc(NC(=O)c2cc(C3CC3)nc3c2cnn3C(C)C)cc1 | ? | 7% | -25% | -5%
O=C(c1ccc(S(=O)(=O)N2CCCCC2)cc1)N1CCc2ccccc2C1 | ? | 1% | 3.3µM* | 2%
COCCN(C(=O)Cn1c(C(F)(F)F)nc2ccccc21)c1c(N)n(Cc2ccccc2)c(=O)[nH]c1=O | ? | 11% | 15µM* | 9%
COc1ccc(-c2c(-c3ccc(OC)c(C)c3O)n[nH]c2C)cc1 | -12% | 5% | 12µM* | 78%
N#Cc1ccc(NC(=O)CSc2nc3[nH]c(=O)cc(O)c3s2)cc1 | ? | 2% | 1.5µM* | 3%
FC(F)(F)c1ccc(Oc2ccc3ccccc3c2Br)nc1 | ? | -40% | 2.9µM* | -1%
CCCCN(C)C(=O)CCCCn1c(=O)[nH]c2cc(OCC)c(OCC)cc2c1=O | 10µM* | 4% | ? | -11%
O=C(O)Cc1sc(=O)[nH]c1O | . | . | . | -17%
O=C(O)CCc1nc2cccnc2n1Cc1ccccc1 | -9% | -14% | 358% | -10%
O=C(NCc1ccc(F)cc1)c1ccncc1 | -13% | 6% | 6.6µM* | -9%
O=C(/C=N\O)NCCCNCc1ccccc1 | -5% | 2% | 5.9µM* | 23%
CSc1ccc(/C=C/C(=O)c2ccc(NC(C)=O)cc2)cc1 | -4% | 1% | 0.66µM* | -3%
SMILES | Pf growth 48h | SARS PLpro yeast | Pf growth 96h | AMA1 RON2 block
C[C@]12CC[C@H]3c4ccc(O)cc4CC[C@@H]3[C@H]1CC[C@@H]2OC(=O)CCC1CCCC1 | 17µM* | . | 13µM* | .
CCCc1nc2oc3cc(OC)ccc3c(=O)c2c(=O)n1CCc1ccccc1 | ? | 1% | 0% | -24%
CC1Cc2nc(SCC(=O)Nc3ccc(F)cc3)n(C)c(=O)c2S1 (centres undefined) | ? | 0% | ? | -8%
Cc1cc(-c2nnc(CCC(=O)NC(C)c3cccc4ccccc34)o2)no1 (centres undefined) | -17% | 1% | 12µM* | 3%
Cc1ccc2c(c1)c1c3n2CCN(CC(N)=O)C3CCC1 (centres undefined) | 13µM* | 4% | -5% | -5%
COC(=O)[C@H](C)NC(=O)NCc1ccccc1F | 77% | -5% | 68% | 5%
O=C1CSC(=Nc2cccc([N+](=O)[O-])c2)N1 | -18% | -2% | 1.7µM* | -2%

Bioassay records from PubChem BioAssay.
